Data reported in ChEMBL document CHEMBL3433997, “St. Jude Leishmania screening dataset” (2016).

Legend:
Type in all cases: functional
[1] = biological target: Solute carrier family 2, facilitated glucose transporter member 1 (Homo sapiens) (UniProt P11166); experiment: ST_JUDE_LEISH: Cytotoxicity at 2uM final concentration against transgenic Leishmania Mexicana promastigotes LmGLUT1 that are glucose transport deficient and complemented with the human glucose transporter GLUT1. Activity is measured by DNA content using SYBR green in vitro
[2] = biological target: Hexose transporter 1 (Plasmodium falciparum) (UniProt O97467); experiment: ST_JUDE_LEISH: Cytotoxicity at 2uM final concentration against transgenic Leishmania Mexicana promastigotes LmPfHT that are glucose transport deficient and complemented with the Plasmodium falciparum hexose transporter. Activity is measured by DNA content using SYBR green in vitro
[3] = biological target: Glucose transporter (Leishmania mexicana) (UniProt O61059); experiment: ST_JUDE_LEISH: Cytotoxicity at 2uM final concentration against transgenic Leishmania Mexicana promastigotes LmGT2 that are glucose transport deficient and complemented with the L. Mexicana glucose transporter 2. Activity is measured by DNA content using SYBR green in vitro

Chain of Solute carrier family 2, facilitated glucose transporter member 1 (Homo sapiens) (P11166 whole entry): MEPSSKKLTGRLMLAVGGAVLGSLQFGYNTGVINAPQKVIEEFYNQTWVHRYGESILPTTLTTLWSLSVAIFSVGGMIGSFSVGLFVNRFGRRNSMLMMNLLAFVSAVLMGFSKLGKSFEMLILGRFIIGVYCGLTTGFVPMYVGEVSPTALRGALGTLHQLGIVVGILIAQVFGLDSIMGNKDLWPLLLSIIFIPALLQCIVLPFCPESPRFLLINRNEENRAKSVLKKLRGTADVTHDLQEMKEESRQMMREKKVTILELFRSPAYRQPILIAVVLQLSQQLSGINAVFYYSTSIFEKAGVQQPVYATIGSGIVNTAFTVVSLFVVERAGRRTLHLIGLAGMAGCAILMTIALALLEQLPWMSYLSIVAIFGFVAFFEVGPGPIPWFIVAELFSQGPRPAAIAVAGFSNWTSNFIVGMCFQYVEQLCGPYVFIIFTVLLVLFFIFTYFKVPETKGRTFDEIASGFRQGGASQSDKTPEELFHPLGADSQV

Row | Structure (SMILES) | inhibition [1] [%] | inhibition [2] [%] | inhibition [3] [%]
1 | O=C(NCCCCN1CCC(c2ccc3c(c2OCC2COCO2)CCCC3)CC1)c1ccc(-c2ccc(C(F)(F)F)cc2)cc1 (centres undefined) | -0.33 | 1.19 | 1.97
2 | Cc1ccc2ccccc2c1CCCON1C(=N)N=C(N)NC1(C)C | 4.76 | 3.93 | 2.74
3 | C[C@H](Nc1c(Nc2ccc3[nH]ccc3c2)c(=O)c1=O)C1CCCCC1 | -1.55 | 0.15 | -0.44
4 | C=CCN(c1nc(NC)nc(NCc2c(OC)cccc2OC)n1)C1CCCC1 | 5.12 | 3.87 | 1.88
5 | O=C(c1ccc([N+](=O)[O-])o1)N1CCN(c2nc3c(Cl)cccc3s2)CC1 | 39.8 | 37.4 | 4.58
6 | O=C(NC1CCN(c2ccnc3ccccc23)C1)c1ccc(OC(F)(F)F)cc1 (centres undefined) | 1.75 | 1.97 | 2.7
7 | CN(C)CCC(O)(c1ccc(Br)cc1)c1cccnc1 (centres undefined) | 3.13 | 2.98 | 0.51
8 | Cc1csc2nc(C(C)c3ccc(NC(=O)c4cccs4)cc3)oc(=O)c12 (centres undefined) | 1.03 | -0.57 | -0.38
9 | CN1CCC(COc2ccc(CN3CCC(NC(=O)c4cccc(Cl)c4)CC3)cc2)CC1 | 2.48 | 3.13 | 0.42
10 | CNC(=O)C1Cc2c([nH]c3cc(Cl)ccc23)C2(CCN(CCc3ccccc3)CC2)N1 (centres undefined) | 0.42 | 1.39 | 1.5
11 | Cc1c(C(=O)NCc2ccncc2)sc2nc(-c3cccc([N+](=O)[O-])c3)cn12 | 0.53 | -1.39 | -3.15
12 | N#Cc1ccc2[nH]cc(CN3CCC4(CC3)CN(CCNCc3ccccc3)C(=O)CO4)c2c1 | 2.13 | -0.73 | 5.02
13 | Oc1ccc(CCCNc2nc(NCc3ccccc3-c3ccccc3)nc(NC3CCNCC3)n2)cc1 | -1.61 | -0.26 | -0.11
